Reference: PubChem BioAssay (EPA / NIEHS)
Activity calls are given as the source filed them. Rule for the calls: active = hit-call score of the fitted dose curve at least 0.9, where 1 is the maximum; inactive = score below 0.9.

read-out: Cytochrome P450 3A7 (Homo sapiens) (UniProt P24462); experiment: LTEA_HepaRG_CYP3A7: Life Technologies and Expression Analysis (LTEA) Assay for CYP3A7 using HepaRG (AID 2283492); details: mRNA level, 48 h; actives raise or lower the signal
Experimental: LTEA_HepaRG is a cell based, multiplexed-readout assay that uses HepaRG, a human liver cell line, with measurements taken at 48 hours after chemical dosing on a 96-well plate.LTEA_HepaRG_CYP3A7 is one of 102 assay component(s) measured in the LTEA HepaRG cell culture assay. It is a marker of NR mediated metabolism/Undifferentiated hepatocyte.Data from the assay component LTEA_HepaRG_CYP3A7 was analyzed into 1 endpoint. This assay endpoint, LTEA_HepaRG_CYP3A7, was analyzed with bidirectional fitting relative to DMSO as the negative control and baseline of activity. Using a type of inducible reporter, measures of mRNA induction for gain or loss-of-signal activity can be used to understand regulation of transcription factor activity. To generalize the intended target to other relatable targets, this assay endpoint is annotated to the cyp intended target family, where the subfamily is xenobiotic metabolism.
A total of 1060 chemcials from the ToxCast library were tested in eight-point concentration-response experiments. Cell culture and cytotoxicity assays were conducted at Thermo Fisher Scientific's Custom Services facility (Madison, WI). A single lot of human HepaRG cells (Thermo Fisher Scientific, Frederick, MD) was used for the cell culture experiments. 96-well format collagen type I coated plates of human HepaRG cells were prepared using established methods. Briefly, cryopreserved HepaRG cells were thawed, plated at a density of approximately 100,000 cells/well in HepaRG Thaw, Plate, and General Purpose media (HPRG770, Thermo Fisher Scientific), and incubated for 48 hours. 0.5% DMSO was selected as vehicle control to balance the requisite need of DMSO in HepaRG cultures to maintain differentiation (for example, baseline metabolism, proportions of hepatocytes vs. cholangiocytes), while enabling further hepatic receptor pathway activation (for example, PXR and CAR) in response to chemical exposure. 48 hours after plating, the culture medium was replaced with HepaRG Serum-Free Incudtion Media. Cells were exposed to each test chemical in duplicate and maintained in CO2 incubators for another 48 hours. Chemical plates were thawed to room temperature and 200x concentrations of treatment groups were prepared. 8-point conentration-reponse curves were made with the highest exposure at 100 uM, followed by half-log dilutions, all in 0.5% DMSO. Each test plate contained variouse controls, induction positive controls (1mM phenobarbital), cytotoxicity positive controls ([…] aflatoxin B1), vehicle controls (0.5% DMSO), and total lysis controls (0.5% DMSO). Cell morphology images were taken using an Essen IncuCyte FLR automated microscope, with six 96-well plates imaged in about 24 minutes. Images were captured and exported and JPEG files. Spent culture media was transfered to black-well plates for the LDH assay, and remaining media was sorted at -80 C for later use. Cells were treated with RLT buffer and frozen until shipped for gene expression analysis. Total RNA was isolated from the cell suspension in 75 uL of Buffer RLT (Qiagen, Germantown, MD 20874) by Quintiles/Expression Analysis (Durham, NC) using a custom isolation procedure. Total RNA from each plate well was transferred to a preamplification plate. Fluidigm's 96.96 Dynamic ArrayTM (Fluidigm, Amsterdam, the Netherlands) technology was used for gene expression analyses by quantitative reverse transcription polymerase chain reaction (qRT-PCR, performed by Quintiles/Expression Analysis, Durham, NC)89. Standard TaqManTM Assays (Applied Biosystems/ThermoFisher Scientific, Foster City, CA) were used to assess the expression of 93 genes selected based on their selectivity and sensitivity to important hepatic receptors known to be modulated by environmental chemicals; importance in human hepatocyte functionality; and hepatotoxicity. […]

Chain of Cytochrome P450 3A7 (Homo sapiens) (P24462 whole entry, looked up): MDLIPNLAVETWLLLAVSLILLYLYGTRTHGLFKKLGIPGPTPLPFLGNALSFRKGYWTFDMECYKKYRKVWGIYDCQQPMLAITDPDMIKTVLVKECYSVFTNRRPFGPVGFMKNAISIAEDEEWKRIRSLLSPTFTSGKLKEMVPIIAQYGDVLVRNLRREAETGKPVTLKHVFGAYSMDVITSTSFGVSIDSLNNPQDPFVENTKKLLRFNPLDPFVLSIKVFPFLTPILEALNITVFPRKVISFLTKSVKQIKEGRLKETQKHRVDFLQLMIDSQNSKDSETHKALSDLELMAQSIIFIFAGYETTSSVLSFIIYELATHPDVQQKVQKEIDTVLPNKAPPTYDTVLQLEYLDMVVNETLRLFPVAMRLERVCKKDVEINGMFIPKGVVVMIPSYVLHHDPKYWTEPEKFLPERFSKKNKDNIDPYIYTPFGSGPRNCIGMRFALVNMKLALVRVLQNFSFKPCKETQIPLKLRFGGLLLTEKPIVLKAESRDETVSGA

SMILES | AC50 | outcome
CCOC(=O)C(C)OC(=O)c1cc(Oc2ccc(C(F)(F)F)cc2Cl)ccc1[N+](=O)[O-] (stereo not given) | 5.9 µM (active) | –
O=P(O)(O)CCCl | – | inactive
Cc1cc(C)nc(Nc2ccccc2)n1 | – | inactive
CCOc1nc(F)cc2nc(S(=O)(=O)Nc3c(Cl)cccc3Cl)nn12 | 9.92 µM (active) | –
N#Cc1c[nH]cc1-c1cccc2c1OC(F)(F)O2 | – | inactive
CS(=O)(=O)c1cc(C(F)(F)F)ccc1C(=O)c1cnoc1C1CC1 | – | inactive
CC(C)N1C(=O)N(c2ccccc2)CSC1=NC(C)(C)C | – | inactive
Clc1nc(Cl)nc(Nc2ccccc2Cl)n1 | – | inactive
C=C(C)CN(CC)c1c([N+](=O)[O-])cc(C(F)(F)F)cc1[N+](=O)[O-] | – | inactive
CC1(C)C(C(=O)OC(C#N)c2cccc(Oc3ccccc3)c2)C1(C)C (stereo not given) | – | inactive
COC(=O)c1c(C(F)F)nc(C(F)(F)F)c(C2=NCCS2)c1CC(C)C | 50 µM (active) | –
COCc1cnc(C2=NC(C)(C(C)C)C(=O)N2)c(C(=O)O)c1 (stereo not given) | – | inactive
COCC(C)N(C(=O)CCl)c1c(C)csc1C (stereo not given) | – | inactive
O=c1n(Cl)c(=O)n(Cl)c(=O)n1Cl | – | inactive
CC1(C)CON(Cc2ccccc2Cl)C1=O | 1.47 µM (active) | –
COC(=O)NS(=O)(=O)c1ccc(N)cc1 | – | inactive
CSC(=O)c1c(C(F)F)nc(C(F)(F)F)c(C(=O)SC)c1CC(C)C | 12.6 µM (active) | –
CC(C)Nc1nc(Cl)nc(NC(C)C)n1 | 2.51 µM (active) | –
CCCCC(O)(Cn1cncn1)c1ccc(Cl)cc1Cl (stereo not given) | 89.4 µM (active) | –
Cc1c(COC(=O)[C@@H]2[C@H](/C=C(\Cl)C(F)(F)F)C2(C)C)cccc1-c1ccccc1 | 4.87 µM (active) | –

SMILES | AC50 | outcome
Cc1nc(N(C)C)nc(OC(=O)N(C)C)c1C | 19.9 µM (active) | –
Nc1c(Cl)c(Cl)nc(C(=O)O)c1Cl | – | inactive
CN=C=S | – | inactive
COC(=O)N(C(=O)N1CO[C@@]2(C(=O)OC)Cc3cc(Cl)ccc3C2=N1)c1ccc(OC(F)(F)F)cc1 | 73.1 µM (active) | –
CCNP(=S)(OC)O/C(C)=C/C(=O)OC(C)C (stereo not given) | 4.03 µM (active) | –
CCOP(=O)(OCC)Oc1nc(Cl)c(Cl)cc1Cl | 92.1 µM (active) | –
CCSC(=O)N1CCCCCC1 | – | inactive
COc1cc(Cl)c(OC)cc1Cl | 8.31 µM (active) | –
CN/C(=N\[N+](=O)[O-])NCc1cnc(Cl)s1 | – | inactive
Nc1c(Cl)c(F)nc(OCC(=O)O)c1Cl | – | inactive
CO/N=C(/C1=NOCCO1)c1ccccc1Oc1ncnc(Oc2ccccc2Cl)c1F | 12.4 µM (active) | –
CCN(CC)c1nc(C)cc(OP(=S)(OC)OC)n1 | 8.23 µM (active) | –
CC1(C)C(C=C(Cl)Cl)C1C(=O)OC(C#N)c1cccc(Oc2ccccc2)c1 (stereo not given) | – | inactive
CC(C)(C)C(=O)C(Oc1ccc(Cl)cc1)n1cncn1 (stereo not given) | 12.1 µM (active) | –
COC(=O)NC(=S)Nc1ccccc1NC(=S)NC(=O)OC | 4.46 µM (active) | –
N#CN=C1SCCN1Cc1ccc(Cl)nc1 | – | inactive
CNC(=O)Oc1cccc2ccccc12 | – | inactive
COP(=O)(OC)O/C(C)=C/C(=O)N(C)C | – | inactive
COP(=S)(OC)Oc1ccc([N+](=O)[O-])c(C)c1 | – | inactive
N#Cc1c(Cl)cccc1Cl | – | inactive
